{"source": "PubChem BioAssay (NCI)", "note": "“And” between values parts separate entries of the source, which are not always exact repeats. Identical values can stand only once. This is part of a sample that, as a whole, favours compounds with a hit. Of some 83,000 tested, about 20% had one in any assay.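 Results are percent growth after 48 hours of single-concentration exposure. 100 means growth as in untreated cells, lower positive values show inhibition; negative values down to -100 show cell death.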 Unmarked numbers belong to inactive results. The source made the active and inactive calls."}
{"test_system": "RPMI-8226 leukemia", "assay": "NCI-60 one-dose screen, 48 h (100 = growth as untreated, 0 = no growth, -100 = all killed)", "settings": "10 µM unless noted", "procedure": "Growth inhibition of the RPMI-8226 human tumor cell line is measured as a screen for anti-cancer activity. Cells are grown in 96 well plates and exposed to the test compound for 48 hours. Compounds are tested at a single concentration, which is 10^-5 M for most compounds. The reported endpoint is percent growth (GI% or GIPRCNT), where numbers from 0 - 100% represent growth inhibition, and numbers from -100% - 0 represent cell death. For example, a value of 40 represents 60% growth inhibition. A value of 0 means no net growth occurred over the course of the experiment. A value of -40 indicates 40% of cells at the beginning of the experiment died by the end of the experiment. A value of -100 means all cells are dead at the end of the experiment.\nNCI-60 Human Tumor Cell Lines Screen was performed using the standard one-dose NCI protocol, which is described in more detail at https://dtp.cancer.gov/discovery_development/nci-60/default.htm.\nCompounds with GIPRCNT values below 10 were considered active. Activity score was based on GIPRCNT using the following formula: […]\nScore is 0 for GIPRCNT values of 100 or above, 50 for GIPRCNT values of 0, and 100 for GIPRCNT values of -100."}
{"smiles": "CCCCCCCCCCCCCCCCCCn1cc[n+](C)c1", "growth": "93.8% and 75.6%"}
{"smiles": "O=C(O)C1C(C(=O)O)C2(Cl)C(Cl)=C(Cl)C1(Cl)C2(Cl)Cl", "note": "(stereo not given)", "growth": "94% and 115%"}
{"smiles": "O=C(O)C(F)F", "growth": "114%"}
{"smiles": "N#Cc1ccc(Cl)cc1", "growth": "106%"}
{"smiles": "CN(C)c1ccc(C=C2C(=O)NC(=O)NC2=O)cc1", "growth": "131%"}
{"smiles": "CCOC(=O)c1ccccc1C(=O)OCC", "growth": "88.1%"}
{"smiles": "NC1CN2CCC1CC2", "note": "(stereo not given)", "growth": "96.4%"}
{"smiles": "COC(=O)CCP(CCC(=O)OC)c1ccccc1", "growth": "113%"}
{"smiles": "Cc1ccccc1-n1c(/C=C\\c2ccccn2)nc2ccccc2c1=O", "growth": "2.88% (active)"}
{"smiles": "CN(C)c1ccc([N+](=O)[O-])c([N+](=O)[O-])c1", "growth": "106% and 103%"}
{"smiles": "N#CCC(=O)c1ccccc1", "growth": "108%"}
{"smiles": "CNC(=O)CCl", "growth": "106%"}
{"smiles": "COc1cc2c(cc1OC)-c1c3c(cc4c1[C@@H](C2)N(C)CC4)OCO3", "growth": "23.9%"}
{"smiles": "CC1=C(C)C(=O)O[C@@H]([C@](C)(O)[C@]2(O)CC[C@@]3(O)[C@@H]4C[C@H]5O[C@]56CC=CC(=O)[C@]6(C)[C@H]4CC[C@]23C)C1", "growth": "-19.2% (active)"}
{"smiles": "CCN1C(=O)NC(=O)C(C)(N2C(=O)c3c(F)c(F)c(F)c(F)c3C2=O)C1=O", "note": "(stereo not given)", "growth": "2.56% (active)"}
{"smiles": "N[C@@H](CCC(=O)CCl)C(=O)O", "growth": "111% [20 µM]"}
{"smiles": "CC[C@H](C)[C@H]1O[C@]2(C=C[C@@H]1C)C[C@@H]1C[C@@H](C/C=C(\\C)[C@@H](O[C@H]3C[C@H](OC)[C@@H](O[C@H]4C[C@H](OC)[C@@H](NC)[C@H](C)O4)[C@H](C)O3)[C@@H](C)/C=C/C=C3\\CO[C@@H]4[C@H](O)C(C)=C[C@@H](C(=O)O1)[C@]34O)O2", "growth": "-30.7% (active)"}
{"smiles": "Cc1cc(N)ccc1N", "growth": "77%"}
{"smiles": "CNC(=O)O/N=C(\\SC)C(=O)N(C)C", "growth": "86%"}
{"smiles": "CCCC1CCCCC12C(=O)NC(=O)NC2=O", "note": "(stereo not given)", "growth": "95.9%"}
{"smiles": "O=C(CBr)OCCOC(=O)CBr", "growth": "33.8%"}
{"smiles": "CO/N=C1\\CC[C@]2(C)[C@H]3CC[C@]4(C)C(=O)CC[C@H]4[C@@H]3C[C@@H]3SC(N)=N[C@@]32C1", "growth": "93.2%"}
{"smiles": "COc1ccc(N)cc1N", "growth": "90.1%"}
{"smiles": "CC(C)COC(=O)Cc1ccccc1", "growth": "103%"}
{"smiles": "CC/C(=C(\\c1ccc(OCCN2CCOCC2)cc1)c1ccc(OC(=O)Cc2ccccc2)cc1)c1ccc(Cl)cc1", "growth": "98.8%"}
{"smiles": "C[C@]12CC[C@H]3[C@@H](C[C@@H]4SC(Nc5ccccc5)=N[C@@]45C/C(=N/O)CC[C@]35C)[C@@H]1CCC2=O", "growth": "-1.41% (active)"}
{"smiles": "COC(=O)C1=CCCN(C)C1", "growth": "106%"}
{"smiles": "Cc1nnc([S-])o1.[Au+].c1ccc([PH+](c2ccccc2)c2ccccc2)cc1", "growth": "17.2%"}
{"smiles": "Cc1cc[c-]cc1.Fc1c[c-]c(-c2ccccn2)c(F)c1.[Pt+2].c1ccc([PH+](c2ccccc2)c2ccccn2)cc1", "growth": "15.9%"}
{"smiles": "CCC(=O)C(CC(C)N1CCCCCC1)(c1ccccc1)c1ccccc1", "note": "(stereo not given)", "growth": "99.3%"}
{"smiles": "CC12CCC3C(CCC4CC(O)CCC43C)C1CCC2=O", "note": "(stereo not given)", "growth": "100%"}
{"smiles": "COC(=O)[C@@H](C)C[C@H](Cc1ccccc1)NC(=O)c1cccc([C@@H](C[C@H](C(C)C)N(C)C(=O)[C@@H](NC(=O)[C@H]2CCCCN2C)C2CC2)OC(C)=O)n1", "growth": "25.4%"}
{"smiles": "Cn1cc(-c2csc(-c3cn(CCCCN4CCOCC4)c4ccc(F)cc34)n2)c2cccnc21", "growth": "49%"}
{"smiles": "C#Cc1cccc(Nc2nc(Cl)nc3cc(NC(=O)CF)ccc23)c1", "growth": "103%"}
{"smiles": "CCCC[C@H]1C(=O)O[C@H](C)[C@H](NC(=O)c2cccc(NC=O)c2O)C(=O)O[C@@H](C)[C@@H]1OC(=O)CC(C)C", "growth": "18.2%"}
{"smiles": "Cc1ccc(N2CCN(CCC#N)CC2)cc1", "growth": "96.7%"}
{"smiles": "C(=NC1CCCCC1)=NC1CCCCC1", "growth": "97.6% and 50%"}
{"smiles": "OCCNC1CCCCC1", "growth": "108%"}
{"smiles": "O=c1[nH]c(=O)n(Cl)c(=O)n1Cl", "growth": "82.1%"}
{"smiles": "Oc1ccccc1C=NCCN=Cc1ccccc1O", "growth": "95.1%"}
